Data on 40 compounds can be found in PubChem BioAssay.

A word on the viability: it is a read-out of living cells in per cent, often relative to untreated cells.

A number with no mark means an inactive call.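 Rule for the calls, unless noted: active = viability at or below 10% of carrier control in both of two separate runs; inconclusive = viability at or below 10% in only one of the two runs; inactive = the rest.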

The first test deals with Receptor tyrosine-protein kinase erbB-2 (Homo sapiens) (UniProt P04626). Description: Her2 expression decrease, cell viability multiplex – SKBR3 breast tumor cells, AlphaScreen, ATP viability, primary screen (AID 461;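 active = Her2 level under about 52% in both replicate screens, with viability over 70% of control, limit read from the data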;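 note: lower value means less Her2 protein in the cells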). Particulars: 18-24 h, at 10 µM, active compounds read low. In general terms: In Alpha technology, singlet oxygen from a donor bead excites a nearby acceptor bead.
Chain of Receptor tyrosine-protein kinase erbB-2 (Homo sapiens) (P04626 whole entry, looked up): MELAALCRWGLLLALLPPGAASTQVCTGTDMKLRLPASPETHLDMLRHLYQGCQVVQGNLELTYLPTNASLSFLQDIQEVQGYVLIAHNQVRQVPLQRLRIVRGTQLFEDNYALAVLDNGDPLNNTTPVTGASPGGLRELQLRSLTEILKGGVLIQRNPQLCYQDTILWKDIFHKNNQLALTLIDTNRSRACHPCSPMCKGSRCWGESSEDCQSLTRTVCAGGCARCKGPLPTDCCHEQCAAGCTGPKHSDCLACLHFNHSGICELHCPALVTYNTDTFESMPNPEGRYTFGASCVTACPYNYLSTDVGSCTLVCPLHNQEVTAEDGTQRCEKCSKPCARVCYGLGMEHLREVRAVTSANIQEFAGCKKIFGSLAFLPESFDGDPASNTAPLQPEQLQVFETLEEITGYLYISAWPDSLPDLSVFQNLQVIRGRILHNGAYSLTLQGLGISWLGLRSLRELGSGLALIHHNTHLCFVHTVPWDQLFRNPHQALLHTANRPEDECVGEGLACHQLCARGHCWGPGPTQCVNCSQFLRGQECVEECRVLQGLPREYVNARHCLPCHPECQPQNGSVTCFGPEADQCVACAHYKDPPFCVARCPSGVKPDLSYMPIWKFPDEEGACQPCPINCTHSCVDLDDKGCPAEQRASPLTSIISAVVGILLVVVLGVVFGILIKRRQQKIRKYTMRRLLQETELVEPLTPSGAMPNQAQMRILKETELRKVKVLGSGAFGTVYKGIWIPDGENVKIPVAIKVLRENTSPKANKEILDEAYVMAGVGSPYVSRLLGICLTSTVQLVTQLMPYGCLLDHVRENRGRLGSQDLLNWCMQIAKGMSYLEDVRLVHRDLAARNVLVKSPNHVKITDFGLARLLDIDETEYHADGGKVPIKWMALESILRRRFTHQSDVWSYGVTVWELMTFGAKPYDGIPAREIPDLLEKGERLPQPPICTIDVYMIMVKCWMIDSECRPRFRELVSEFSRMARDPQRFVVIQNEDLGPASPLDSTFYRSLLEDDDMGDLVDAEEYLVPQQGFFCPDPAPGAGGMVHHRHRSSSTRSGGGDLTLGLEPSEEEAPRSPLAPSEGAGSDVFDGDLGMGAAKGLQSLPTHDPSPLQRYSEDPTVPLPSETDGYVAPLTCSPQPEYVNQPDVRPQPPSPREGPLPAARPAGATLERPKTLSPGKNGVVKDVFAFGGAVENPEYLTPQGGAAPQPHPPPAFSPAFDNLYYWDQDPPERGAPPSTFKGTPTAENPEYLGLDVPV
`Cc1ccc(S(=O)(=O)N2CCN(CCO)CC2)cc1-c1nnc2c3ccccc3c(C)nn12`: the Her2 level was 94%.

Regarding `CC1=C(C(=O)Nc2ccccc2)C(c2ccco2)C(C#N)=C(SCC(=O)Nc2cccc(C)c2C)N1` (centres undefined), the Her2 level was 85.5%.

In the case of `CCOC(=O)c1cc(CC)sc1NC(=O)CCC(=O)O`, the Her2 level is 93%.

As to `O=C(NCC(c1cccnc1)N1CCOCC1)c1cccs1` (centres undefined), the Her2 level is 75.5%.

In the case of `O=c1cc(-c2ccccc2)[nH]c2nc3ccccc3n12`, the Her2 level was 60.5%.

As for `O=C(c1ccccc1-c1ccccc1)N1CCN(c2ccccn2)CC1`, the Her2 level is 93%.

Take `CCc1ccccc1NC(=O)CSc1nc2n[nH]c(C)c2c(=N)n1-c1ccc(OC)cc1`: the Her2 level is 77.5%.

As for `Cc1cccc(C)c1NC(=O)CC(NCc1ccco1)C(=O)O` (centres undefined), the Her2 level is 85%.

On to `Cc1noc(NS(=O)(=O)c2ccc(N3C(=O)c4ccccc4C3=O)cc2)c1C`, for which the Her2 level is 98%.

Regarding `O=C(NC(C(=O)c1ccccc1)n1ccc(=O)[nH]c1=O)c1ccccc1` (centres undefined), the Her2 level is 99%.

With `CCc1nnc(NC(=O)NCN2C(=O)C3C4C=CC(C4)C3C2=O)s1` (centres undefined), the Her2 level is 85.5%.

Consider `Cc1cc(C)c(C)c(S(=O)(=O)Nc2ccc(O)cc2)c1C`, for which the Her2 level was 87.5%.

For `COc1cccc(C(c2nnnn2CCc2ccccc2)N2CCN(c3ccccc3)CC2)c1OC` (centres undefined), the Her2 level is 88%.

Turning to `O=C(CSc1nc(-c2ccccc2)cs1)NCc1ccco1`, the Her2 level was 102%.

As for `Cc1cccc2cc(CN(CCCO)C(=O)Nc3ccc(Cl)cc3)c(=O)[nH]c12`, the Her2 level is 69.5%.

In the case of `O=C(O)c1oc2ccccc2c1-n1cccc1`, the Her2 level was 86.5%.

Regarding `O=C1CCc2cc(S(=O)(=O)N3CCC(C(=O)Nc4nccs4)CC3)ccc2N1`, the Her2 level was 105%.

As to `CC(=O)N1C(=O)C2(C(C#N)=C(N)Oc3cc(C)oc(=O)c32)c2ccccc21` (centres undefined), the Her2 level was 112%.

As for `CCOc1ccc(C(=O)N2CCN(c3ccccc3)CC2)cc1OCC`, the Her2 level was 102%.

Regarding `O=C(Cn1cnc2c(nnn2Cc2ccccc2)c1=O)c1ccc(Cl)cc1`, the Her2 level is 110%.

As for `CCCNS(=O)(=O)c1ccc(OCC(=O)NCc2ccc3c(c2)OCO3)cc1`, the Her2 level is 89.5%.

With `COCCN(C(=O)CCC(=O)Nc1ccccn1)C(C(=O)NC1CCCC1)c1ccc(OC)cc1` (centres undefined), the Her2 level is 105%.

Turning to `Cn1c(=O)n(CC(=O)OCc2ccccc2)c(=O)c2c1nc1n2CCCN1C1CCCCC1`, the Her2 level is 86%.

`CCOc1ccc(-c2nnn(CCC(=O)O)n2)cc1OC`: the Her2 level was 84%.

System in a further test: not listed separately
Briefly: reduced viability of SK-BR-3 breast cancer cells – cell-based, 24 h, human, pilot screen (AID 572).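 Note: compound exposure lasted between 18 and 24 h rather than exactly 24 h; 100% = carrier-treated control wells.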 The following applies: SK-BR-3 viability, CellTiter-Glo luminescence, at 10 µM, active compounds read low. Background: In ATP-based viability assays light output follows the ATP content of the culture.
As to `CC1=C(C(=O)OCCOC(C)C)C(c2cc3c(cc2Br)OCO3)C2=C(CCCC2=O)N1` (centres undefined), the viability is 102%.

`O=C(NCC(c1cccnc1)N1CCN(c2ccccc2)CC1)c1ccc2c(c1)OCO2` (centres undefined): the viability is 92%.

For `CCOC(=O)C(NC(C)=O)(NS(=O)(=O)c1ccccc1)C(F)(F)F` (centres undefined), the viability is 122%.

In the case of `CC(C)(C)Nc1nc(NC(C)(C)C)nc(-n2ccnc2)n1`, the viability was 122%.

Regarding `Cc1nc2c3cnn(-c4ccccc4)c3ncn2n1`, the viability was 104%.

Consider `CCOC(=O)C1CCN(c2c(Nc3ccc4c(c3)OCCO4)c(=O)c2=O)CC1`, for which the viability is 82.5%.

For `Cc1ccc(SCc2[nH]nc3c2C(c2ccc(C)o2)C(C#N)=C(N)O3)cc1` (centres undefined), the viability is 91%.

Turning to `CCOC(=O)N1CCN(C(=O)CCc2ccc(S(=O)(=O)NCCc3ccccc3)cc2)CC1`, the viability is 89.5%.

Regarding `O=C(CSc1nnnn1-c1ccc(Cl)cc1)NC(=O)Nc1ccc2c(c1)OCCO2`, the viability is 104%.

Regarding `CCCCn1c(CN2CCN(c3cccc(Cl)c3)CC2)nc2c1c(=O)n(C)c(=O)n2C`, the viability was 111%.

Take `COc1ccc(Cn2c(CCCO)nc3ccccc32)cc1OC`: the viability is 98.5%.

As to `CC1(C)NC(=O)N(CC(O)CN(Cc2ccccc2)Cc2ccccc2)C1=O` (centres undefined), the viability is 78%.

For the compound `Cc1cc(C)n(C(=O)CNC(=O)C2COc3ccccc3O2)n1` (centres undefined), the viability is 122%.

In the case of `CCOC(=O)c1ccc2[nH]c(C)c(CN3CCN(C)CC3)c(=O)c2c1`, the viability is 114%.

In the case of `Cc1cc(=O)n(C)c(=O)n1CCCNc1ccccc1`, the viability is 82%.

Regarding `S=c1[nH]nc(-c2cccc(Br)c2)o1`, the viability was 91%.

As for `Cc1ccc(S(=O)(=O)N2CCN(CCO)CC2)cc1-c1nnc2c3ccccc3c(C)nn12`, the viability was 104%.

`CC1=C(C(=O)Nc2ccccc2)C(c2ccco2)C(C#N)=C(SCC(=O)Nc2cccc(C)c2C)N1` (centres undefined): the viability was 104%.

Regarding `CCOC(=O)c1cc(CC)sc1NC(=O)CCC(=O)O`, the viability was 121%.

Turning to `O=C(NCC(c1cccnc1)N1CCOCC1)c1cccs1` (centres undefined), the viability is 101%.

As to `O=c1cc(-c2ccccc2)[nH]c2nc3ccccc3n12`, the viability was 90.5%.

As to `O=C(c1ccccc1-c1ccccc1)N1CCN(c2ccccn2)CC1`, the viability is 69.5%.

Take `CCc1ccccc1NC(=O)CSc1nc2n[nH]c(C)c2c(=N)n1-c1ccc(OC)cc1`: the viability is 98.5%.

Regarding `Cc1cccc(C)c1NC(=O)CC(NCc1ccco1)C(=O)O` (centres undefined), the viability is 116%.

Take `Cc1noc(NS(=O)(=O)c2ccc(N3C(=O)c4ccccc4C3=O)cc2)c1C`: the viability is 116%.

Regarding `O=C(NC(C(=O)c1ccccc1)n1ccc(=O)[nH]c1=O)c1ccccc1` (centres undefined), the viability was 98.5%.

For `CCc1nnc(NC(=O)NCN2C(=O)C3C4C=CC(C4)C3C2=O)s1` (centres undefined), the viability was 123%.

As for `Cc1cc(C)c(C)c(S(=O)(=O)Nc2ccc(O)cc2)c1C`, the viability was 100%.

As to `COc1cccc(C(c2nnnn2CCc2ccccc2)N2CCN(c3ccccc3)CC2)c1OC` (centres undefined), the viability was 91%.

`O=C(CSc1nc(-c2ccccc2)cs1)NCc1ccco1`: the viability is 100%.

In the case of `Cc1cccc2cc(CN(CCCO)C(=O)Nc3ccc(Cl)cc3)c(=O)[nH]c12`, the viability is 74%.

For `O=C(O)c1oc2ccccc2c1-n1cccc1`, the viability was 102%.

For the compound `O=C1CCc2cc(S(=O)(=O)N3CCC(C(=O)Nc4nccs4)CC3)ccc2N1`, the viability is 98%.

For `CC(=O)N1C(=O)C2(C(C#N)=C(N)Oc3cc(C)oc(=O)c32)c2ccccc21` (centres undefined), the viability was 95.5%.

For the compound `CCOc1ccc(C(=O)N2CCN(c3ccccc3)CC2)cc1OCC`, the viability was 104%.

In the case of `O=C(Cn1cnc2c(nnn2Cc2ccccc2)c1=O)c1ccc(Cl)cc1`, the viability is 93.5%.

`CCCNS(=O)(=O)c1ccc(OCC(=O)NCc2ccc3c(c2)OCO3)cc1`: the viability was 105%.

Turning to `COCCN(C(=O)CCC(=O)Nc1ccccn1)C(C(=O)NC1CCCC1)c1ccc(OC)cc1` (centres undefined), the viability was 106%.

As to `Cn1c(=O)n(CC(=O)OCc2ccccc2)c(=O)c2c1nc1n2CCCN1C1CCCCC1`, the viability was 81%.

With `CCOc1ccc(-c2nnn(CCC(=O)O)n2)cc1OC`, the viability was 95.5%.
